# Compound activity deposited in PubChem by Broad Institute.
# The list is a sample of the results.
# aSyn 5UTR act: Activators working through SNCA 5'UTR binding (MLPCN); hit rate 7.1% among 300,000; AID 1814; alpha-synuclein 5'UTR reporter, activators screen; activity score, % (tested at 7.5 µM), hits read low; in the data active = activity score below about -60%
# Starred values were filed as active, the others as inactive.
SMILES,aSyn 5UTR act
O=C(c1cc(-c2cccc(O)c2)on1)N1CCCCCC1,-119*
CCOC(=O)c1cnc(Nc2nc3ccccc3o2)nc1C,86
O=c1c2ccccc2ncn1-c1ccc2c(c1)OCCO2,-111*
Clc1ccc(N/N=C/c2ccncc2)cc1Cl,-221*
Cc1cccc(NC(=O)CN2C(=O)N/C(=C\c3ccc(N4CCOCC4)cc3)C2=O)c1,-100*
COc1cccc(C(=O)/C=C/Nc2cccc(O)c2)c1,-87*
Cc1nc2cc(-c3ccccc3)[nH]n2c(=O)c1C,-114*
Cc1ccc(C(=O)O/N=C(\N)c2cccc([N+](=O)[O-])c2)cc1,-218*
O=C1C(=O)N(c2cccc(Cl)c2)C(c2ccccc2[N+](=O)[O-])/C1=C(\O)c1ccccc1 (stereo not given),-88*
Cc1ccc(-c2nc(NC(=O)c3nn(C)cc3[N+](=O)[O-])sc2C)cc1,99
CC(C)(C)C1CCc2c(sc3c2C(=O)NC(c2ccco2)N3)C1 (stereo not given),-186*
N/C(=N\OC(=O)c1cccc2ccccc12)c1cccnc1,-184*
O=C1NC(=S)S/C1=C\c1coc2ccccc2c1=O,-85*
Cc1ccc(-c2noc(CN3CCOCC3)n2)cc1,-87*
COc1ccc(C(=S)Nc2ccc(N(C)C)cc2)cc1,-99*
C(=N\NC1=Nc2cccc3cccc1c23)/c1cccnc1,-258*
Cc1cccc(C(=O)Nc2ccc(C(=O)N3CCCCC3C)cc2)c1 (stereo not given),-84*
NC(=O)c1cc(Br)cc(C2CCCCC2)c1O,87
S=C(Nc1ccccc1)c1nc2ccccc2s1,-170*
O=C(OCc1ccccc1)c1cccc(-c2nnn(Cc3ccccc3)n2)c1,-91*
COc1ccc(NC(=S)N2CCC(c3ccccc3)C2)cc1 (stereo not given),-169*
CC(=O)Nc1cccc(NC(=O)Nc2ccc(C)c(Cl)c2)c1,-118*
Cc1cc(C(=O)Nc2ccccc2)oc1C,-112*
O=C(CSC(=S)N1CCSCC1)c1ccc(Cl)cc1,-152*
C/C(=N\Nc1ccc([N+](=O)[O-])cc1)c1cccc(N)c1,-199*
SMILES,aSyn 5UTR act
Cc1csc(NC(=O)C2COc3ccccc3O2)n1 (stereo not given),62
Cc1ccc(C(=O)NCCc2c[nH]c3ccccc23)c(C)c1,-104*
CC(C)(C)c1ccc(OCc2cnc(Cl)s2)cc1,-105*
COc1ccc(N(C)C(=O)c2ccc3c(Cl)c4c(nc3c2)CCCC4)c(OC)c1,-88*
O=C1C=C(N2CCCCC2)c2ccccc2C1=O,122
Nc1ccc(C(=O)OCCc2ccccc2)cc1,-142*
CCCN1CCN(C(=O)c2cc(COc3ccc(F)c(F)c3)on2)CC1,-74*
O=C1COc2ccc(OCc3ccc(F)cc3)cc21,-100*
CC(C)(C)c1ccc(C(=O)Nc2ncn[nH]2)cc1,-134*
Cc1cc(C)n(CCc2nc(-c3cc4ccccc4o3)cs2)n1,-112*
COc1ccc(/C=C/C(=O)N(C)C2CCCCC2)cc1Br,-92*
O=C(NNc1nc(-c2ccc(Br)cc2)cs1)c1ccco1,-105*
OCC1CCCN(C(=S)NCCc2ccccc2)C1 (stereo not given),-106*
COc1cccc(C(=O)/C=C/Nc2cc(C)ccc2O)c1,-261*
Cc1cc(C)n2nc(C(=O)Nc3ccc4c(c3)OCO4)nc2n1,-113*
O=C(COc1ncnc2ccccc12)c1ccc2c(c1)OCCO2,-88*
CC1CCc2nc(/C(C#N)=C/c3cccnc3)sc2C1 (stereo not given),-192*
O=c1c(-c2ccc(F)cc2)coc2c3c(ccc12)OCCO3,-128*
Cc1ccc(N/N=C/c2ccc3c(c2)OCCO3)cc1Cl,-87*
CCOc1ccc2c(c1)sc(=NC(=O)C1CC1)n2C,-215*
O=C1SC(SC(=Nc2ccccc2)Nc2ccccc2)C(=O)N1c1ccccc1 (stereo not given),-132*
CCC(C)(C)C1CCC(=NNC(=S)Nc2ccccc2)CC1 (stereo not given),-124*
Cc1nnc(SCC(=O)c2cc(C)n(C3CC3)c2C)s1,-146*
COc1ccc(NCc2nnc(SCC(=O)Nc3cc(C(F)(F)F)ccc3Cl)o2)cc1,-63*
COCCSc1nnc(NC(=O)c2ccc3c(c2)OCO3)s1,-118*
SMILES,aSyn 5UTR act
CCOC(=O)c1c(C)[nH]c(C(=O)C(C)Sc2ccc(Cl)cc2)c1C (stereo not given),-97*
COc1ccccc1C(=O)Nc1ccc2c(c1)nc(CCNC(=O)c1ccco1)n2C,-295*
O=C(Nc1ccc(N2CCOCC2)c([N+](=O)[O-])c1)c1ccco1,-73*
CCC1CSC(Nc2ccc(C(=O)/C=C/c3ccc(Oc4ccccc4)cc3)cc2)=N1 (stereo not given),-88*
O=C(Nc1cccs1)Nc1ccccc1Br,-89*
CCc1ccc(-c2ccc(SCc3ccccn3)nn2)cc1,-143*
Cc1ccc(-c2cn3c(n2)SCC3)cc1,-144*
CCCOc1ccc(C(=O)Nc2nc(C)c(Cc3ccc4c(c3)OCO4)s2)cc1,-68*
Cc1cc2oc(C(=O)Nc3nonc3C)c(C)c2cc1Cl,-88*
O=C(NC(=S)Nc1ccc(N2CCOCC2)cc1)c1ccco1,-108*
CCOC(=O)c1ccc(Nc2ncnc3ccccc23)cc1,-93*
COc1cc(C(=O)N/N=C(\c2ccccc2)c2ccccn2)cc(OC)c1OC,81
CCOC(=O)CNc1c(-c2ccc(O)cc2)nc2ccc(Cl)cn12,-68*
CCCc1ccc(OCc2ccc(C(=O)NN)o2)c(OC)c1,-84*
COC(=O)c1sccc1NC(=O)c1cc2c(s1)CCCC2,-133*
CC(=O)c1c(C)[nH]c(C(=O)NCCC2=CCCCC2)c1C,-156*
Cn1cc(CCNCc2cn[nH]c2-c2ccc(-c3ccccc3)cc2)cn1,-98*
Cc1cccc(NC(=O)c2ccccc2OCC(=O)c2ccc(F)cc2)c1,30
CC1CCN(C(=O)c2cc3ccccc3c(=O)o2)CC1,-78*
CCC(CO)Nc1ncnc2c1cnn2-c1ccc(OC)cc1 (stereo not given),-75*
COc1ccc(-n2nc(C(=O)NCC(=O)N3CCN(c4ccccc4F)CC3)c3ccccc3c2=O)cc1,-120*
O=C(Nc1cccc(Cn2cccn2)c1)c1cc2c(s1)CCCC2,-139*
O=C(COc1ccccc1Br)NCc1ccccn1,-71*
CCN(C(=O)c1cccs1)c1nnc(-c2ccncc2)s1,-76*
Cc1ccc2oc(-c3cccc(NC(=S)NC(=O)c4cccs4)c3)nc2c1,-153*
SMILES,aSyn 5UTR act
Cc1ccc(N2C(=O)NC3(CCCCC3)C2=O)cc1,-64*
C=CCn1c(O)c(C=Nc2ccccc2)sc1=S,-107*
O=C(Nc1cnc2ccccc2c1)c1cccc(-n2cnnn2)c1,-89*
O=C(NCC1CC1)Nc1ccc(Cl)cc1,-79*
CN(C)c1ccc(-c2nnc(-c3cccs3)o2)cc1,82
Cc1cccc(-n2ncc3c(NNC(=O)c4ccco4)ncnc32)c1,-133*
COCC(C)NC(=O)c1cc(-c2ccccc2OC)on1 (stereo not given),-102*
COc1ccc(-c2cn3cc(C(F)(F)F)cc(Cl)c3n2)cc1,-197*
Cc1ccccc1/C=C\c1nc2ccccc2c(=O)[nH]1,-142*
O=C(NCc1ccccc1)C1CCN(S(=O)(=O)c2cc([N+](=O)[O-])ccc2Cl)CC1,-67*
O=C(c1cccc([N+](=O)[O-])c1)n1nc(-c2ccccc2)nc1NCc1ccccc1,-68*
O=C(c1ccc(Br)o1)N1CCc2ccccc21,-154*
CCc1ccc(NC(=O)NCCCN2CCCC2=O)cc1,-65*
CCOC(=O)N/N=C/c1ccc(F)cc1F,-77*
COc1ccc(Cn2c(/C=C/c3ccccc3)nc3ccccc32)cc1,-202*
COc1ccc(-c2cc3c(nn2)-c2ccccc2C3=O)cc1,98
CCC(=O)Nc1cc(C(=O)OCC(=O)c2ccccc2Cl)ccc1C,-168*
